# Records with an inconclusive call do not appear. Calls of active or inactive are those of the source. Calls follow the shape of the dose curve; as a rule, active = well fitted inhibition curve with a large enough effect; inconclusive = small, poorly fitted or top-dose-only effect; inactive = flat fitted curve, though single readings scatter.
# Tests used:
# Assay in all cases: qHTS profiling for inhibitors of Plasmodium falciparum proliferation (AID 504749); also: nearly all actives have a fitted effect of over 60% in size
# Conditions in all cases: P. falciparum in erythrocytes, SYBR Green DNA, 72 h; series mostly up to 28.7 µM
# CP305 = test system: CP305
# Outline: (§1)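 P. falciparum-infected erythrocytes (0.3% parasitemia, 2.5% hematocrit) incubated with compound 72 h at 37 C, 5% CO2. Parasite DNA detected by SYBR Green after lysis, overnight at room temperature; normalised to 0.29 uM artemisinin and DMSO.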
# CP315 = test system: CP315
# Outline: as §1
# CP325 = test system: CP325
# Outline: as §1
# CP329 = test system: CP329
# Outline: as §1
# CP335 = test system: CP335
# Outline: as §1
# DIV14 = test system: DIV14
# Outline: as §1
# DIV17 = test system: DIV17
# Outline: as §1
# DIV30 = test system: DIV30
# Outline: as §1
# Dd2 = test system: Dd2
# Outline: as §1
# DFO2036 = test system: DFO2036
# Outline: as §1
# Potency is read from the fitted curve at half-maximal effect.
SMILES,Potency (CP305),Potency (CP315),Potency (CP325),Potency (CP329),Potency (CP335),Potency (DIV14),Potency (DIV17),Potency (DIV30),Potency (Dd2),Potency (DFO2036)
C=CCN1CCCC1CNC(=O)c1cc(S(N)(=O)=O)cc(OC)c1OC (stereo not drawn),inactive,inactive,inactive,inactive,inactive,inactive,inactive,inactive,inactive,
OC1OC[C@@H](O)[C@H](O)[C@@H]1O (stereo partly drawn),inactive,inactive,inactive,inactive,,inactive,inactive,inactive,inactive,inactive
N=C(N)c1ccc(/C=C/c2ccc(C(=N)N)cc2O)cc1,6.01 µM (active),6.01 µM (active),3.38 µM (active),2.13 µM (active),,6.75 µM (active),6.01 µM (active),2.13 µM (active),0.112 µM (active),1.12 µM (active)
Cn1cc(NC(=O)c2cc(NC(=O)c3cc(NC=O)cn3C)cn2C)cc1C(=O)NCCC(=N)N,8.49 µM (active),,10.7 µM (active),15.1 µM (active),8.49 µM (active),3.38 µM (active),3.79 µM (active),,,
C=CC[C@@H]1/C=C(\C)C[C@H](C)C[C@H](OC)[C@H]2O[C@@](O)(C(=O)C(=O)N3CCCC[C@H]3C(=O)O[C@H](/C(C)=C/[C@@H]3CC[C@@H](O)[C@H](OC)C3)[C@H](C)[C@@H](O)CC1=O)[C@H](C)C[C@@H]2OC,,6.75 µM (active),4.26 µM (active),4.26 µM (active),,1.69 µM (active),1.69 µM (active),0.849 µM (active),0.112 µM (active),1 µM (active)
CCN(CC)CCC(=O)N1c2ccccc2Sc2ccc(Cl)cc21,,,,,,5.36 µM (active),8.49 µM (active),,5.62 µM (active),
O=C(CCCN1CCC(C(=O)c2ccc(F)cc2)CC1)c1ccc(F)cc1,,inactive,inactive,inactive,,0.757 µM (active),4.78 µM (active),inactive,8.91 µM (active),inactive
CC(=O)c1ccc2c(c1)N(CCCN1CCN(CCO)CC1)c1ccccc1S2,,,16.9 µM (active),15.1 µM (active),12 µM (active),7.57 µM (active),12 µM (active),16.9 µM (active),12.6 µM (active),
Oc1cccc(O)c1O,,inactive,,,,,9.53 µM (active),inactive,,inactive
O=C(OC1C[C@@H]2CC3C[C@H](C1)N2CC3=O)c1c[nH]c2ccccc12 (stereo partly drawn),,inactive,inactive,inactive,,7.57 µM (active),7.57 µM (active),,inactive,inactive
C=CC[N+]1([C@H]2C[C@H]3[C@@H]4CC[C@H]5C[C@H](O)[C@@H](N6CCOCC6)C[C@]5(C)[C@H]4CC[C@]3(C)[C@H]2OC(C)=O)CCCC1,,,,,12 µM (active),inactive,inactive,,10 µM (active),
CS(=O)(=O)c1ccc([C@@H](O)[C@@H](COC(=O)CN)NC(=O)C(Cl)Cl)cc1,,,,,,inactive,inactive,inactive,6.31 µM (active),
CCC(=O)c1ccc2c(c1)N(CCCN1CCN(CCO)CC1)c1ccccc1S2,10.7 µM (active),9.53 µM (active),,,6.01 µM (active),9.53 µM (active),13.5 µM (active),13.5 µM (active),5.62 µM (active),8.91 µM (active)
CNC(=O)[C@H](Cc1c[nH]c2ccccc12)NC(=O)[C@@H](CC(=O)NO)CC(C)C,,inactive,,,,,,,,
CSc1nc2cc(Oc3cccc(Cl)c3Cl)c(Cl)cc2[nH]1,13.5 µM (active),,13.5 µM (active),13.5 µM (active),,9.53 µM (active),,10.7 µM (active),14.1 µM (active),8.91 µM (active)
N#Cc1ccc2c(c1)N(CCCN1CCC(O)CC1)c1ccccc1S2,,inactive,,,,8.49 µM (active),9.53 µM (active),,5.01 µM (active),
CCOc1cc(-c2nccc3cc(OC)c(OC)cc23)cc(OCC)c1OCC,,,inactive,,,,,,,
O=c1n(CC2CO2)c(=O)n(CC2CO2)c(=O)n1CC1CO1 (stereo not drawn),,inactive,inactive,inactive,,,,inactive,,
O=C(c1cc2ccccc2o1)N1CCN(Cc2ccccc2)CC1,inactive,inactive,,,,,,inactive,inactive,
O=C1CCC(c2ccccc2)(C2CCN(Cc3ccccc3)CC2)C(=O)N1 (stereo not drawn),,inactive,inactive,inactive,,,,inactive,,inactive
CSCCC(N)C(=O)O (stereo not drawn),inactive,,inactive,inactive,inactive,inactive,inactive,,inactive,inactive
CC(CN(C)C)CN1c2ccccc2Sc2ccc(C(F)(F)F)cc21 (stereo not drawn),,inactive,inactive,,,5.36 µM (active),3.01 µM (active),,3.55 µM (active),10 µM (active)

SMILES,Potency (CP305),Potency (CP315),Potency (CP325),Potency (CP329),Potency (CP335),Potency (DIV14),Potency (DIV17),Potency (DIV30),Potency (Dd2),Potency (DFO2036)
CCCOc1cc(N)ccc1C(=O)OCCN(CC)CC,inactive,,,inactive,,inactive,inactive,,inactive,inactive
NC(N)=NCC1COc2ccccc2O1 (stereo not drawn),,inactive,,,,inactive,,inactive,,
CC(C)C1=CC2=CC[C@@H]3[C@](C)(CCC[C@@]3(C)C(=O)O)[C@H]2CC1,,,,,inactive,,,,inactive,inactive
CNC(=O)c1c(I)c(C(=O)NCC(=O)Nc2c(I)c(C(=O)O)c(I)c(C(=O)NCCO)c2I)c(I)c(N(C)C(C)=O)c1I,inactive,,inactive,inactive,inactive,inactive,inactive,inactive,inactive,inactive
Cc1ncc[nH]1,inactive,,inactive,inactive,inactive,inactive,inactive,inactive,inactive,inactive
Cn1c(O)c(N=NC(N)=S)c2ccccc21,,inactive,inactive,inactive,,,,,,
COc1cc(NCCCC(C)N)c2ncccc2c1 (stereo not drawn),6.75 µM (active),,7.57 µM (active),,6.75 µM (active),2.13 µM (active),1.35 µM (active),4.78 µM (active),2 µM (active),11.2 µM (active)
CC[C@H]1OC(=O)[C@H](C)[C@@H](O[C@H]2C[C@@](C)(OC)[C@@H](O)[C@H](C)O2)[C@H](C)[C@@H](O[C@@H]2O[C@H](C)C[C@H](N(C)C)[C@H]2O)[C@](C)(O)C[C@@H](C)CN(C)[C@H](C)[C@@H](O)[C@]1(C)O,,,,,5.36 µM (active),,,,0.355 µM (active),5.01 µM (active)
CCCCCCCCCCCCCCCCOCCOCCOCCOCCOCCOCCOCCOCCOCCOCCOCCOCCOCCOCCOCCOCCOCCOCCOCCOCCO,12 µM (active),inactive,,,inactive,13.5 µM (active),13.5 µM (active),,11.2 µM (active),
COc1ccc2c(c1)OC(C)(C)C(c1ccccc1)C2c1ccc(OCCN2CCCC2)cc1 (stereo not drawn),13.5 µM (active),,6.75 µM (active),,3.79 µM (active),6.75 µM (active),7.57 µM (active),12 µM (active),3.98 µM (active),4.47 µM (active)
C=C1C(CCl)(CCl)C2(Cl)C(Cl)C(Cl)C1(Cl)C2(Cl)Cl (stereo not drawn),3.79 µM (active),,3.79 µM (active),6.75 µM (active),3.01 µM (active),1.69 µM (active),1.9 µM (active),1.69 µM (active),2.24 µM (active),2 µM (active)
C/C(=C\C(=O)OCCCCCCCCC(=O)O)C[C@@H]1OC[C@H](C[C@@H]2O[C@H]2[C@@H](C)[C@H](C)O)[C@@H](O)[C@H]1O,,,,,0.151 µM (active),,,,0.178 µM (active),
OCCOCCOCCO,,,,,inactive,,,,inactive,inactive
CC(C)(C)CC(C)(C)c1ccc(OCCO)cc1,inactive,,inactive,inactive,inactive,inactive,inactive,inactive,inactive,inactive
CCOC(=O)c1c[nH]c2cc(OCC(C)C)c(OCC(C)C)cc2c1=O,0.0675 µM (active),,0.0601 µM (active),,0.0675 µM (active),0.151 µM (active),0.338 µM (active),,0.141 µM (active),0.1 µM (active)
OCc1ccccc1,,inactive,,inactive,,,,,,
C#C[C@]1(O)CC[C@@H]2[C@H]3CCC4=CC(=O)CC[C@H]4[C@H]3C(=C)C[C@@]21CC,0.426 µM (active),0.478 µM (active),,,inactive,,,,inactive,inactive
CN(C)CCC=C1c2ccccc2C(C)(C)c2ccccc21,,,,inactive,,6.75 µM (active),6.75 µM (active),,,
O.O.O.O.O.O.O.O=S(=O)([O-])[O-].[Co+2],6.75 µM (active),,,12 µM (active),6.75 µM (active),,,9.53 µM (active),7.94 µM (active),11.2 µM (active)
CC(=O)[O][Al][O]C(C)=O,,inactive,,,inactive,,,inactive,inactive,inactive
CCN(CC)CCCC(C)Nc1cc(/C=C/c2ccccc2Cl)nc2cc(Cl)ccc12 (stereo not drawn),,,0.849 µM (active),6.75 µM (active),2.69 µM (active),4.26 µM (active),4.26 µM (active),1.69 µM (active),2.24 µM (active),1 µM (active)

# — PubChem BioAssay (NCATS)
